# Assay results as given in PubChem BioAssay AID1259343 (VanderVen Lab, College of Veterinary Medicine, Cornell …, 2017).
# Screen size: about 6,200 compounds; about 2,900 (47%) were called active. So high a share suggests a set chosen from earlier hits. The list shows a part of the results. Unmarked numbers belong to inactive results. Rule as the data show it: active = inhibition above about 50%; inactive = the rest.
# Assay: Mycobacterium tuberculosis growth inhibition, primary screen (AID 1259343)
# Conditions: inhibition: at 10 µM, stronger effect = higher value; outcome: 10 uM
row,Structure (SMILES),inhibition
1,CC1(CCc2ccccc2)CCN(c2cn[nH]c(=O)c2Cl)C1 (stereo not drawn),71.2% (active)
2,C(=NC1=NN(c2ccccc2)CC1)c1ccccc1,54% (active)
3,O=C(CCc1nnc(CCC2CCCCC2)o1)NCCc1cccnc1,41%
4,O=C1C(=Cc2ccc(N3CCCCC3)cc2)COc2ccccc21,53% (active)
5,CC(C)c1ccc(-c2nnc(N)s2)cc1,72.1% (active)
6,Cc1cc(N2CCCC2)ccc1NC(=O)c1cccc(NC(=O)OC(C)(C)C)c1,20.1%
7,COc1ccc(OCc2cc(C(=O)N3CCCCCC3)no2)c(Cl)c1,42%
8,Cc1cc(-c2n[nH]c(=S)o2)c(C)n1-c1ccccc1,70.3% (active)
9,CC(C)NC(=O)c1ccc(-c2ccc([N+](=O)[O-])cc2Cl)o1,37.9%
10,c1ccc2oc(COc3ccc4c(C5CC5)noc4n3)cc2c1,81.1% (active)
11,Cc1ccc(OC(C)C(=O)Nc2ccc3c(c2)CCC3)cc1 (stereo not drawn),1.9%
12,N#Cc1ccc(CON=Cc2ccccc2)cc1,70.7% (active)
13,OC[C@@H](O)CN(CCC(F)(F)F)c1nc(-c2ccccn2)nc2c1CCC2,-1.45%
14,CNc1nnc(SCc2cccc(Cl)c2)s1,23.8%
15,O=C(c1ccc([N+](=O)[O-])cc1)N1CCN(c2nc(-c3ccccc3)c3cc(Cl)ccc3n2)CC1,68% (active)
16,O=C(Nc1cccc(-c2ccco2)c1)C1CCN(C(=O)Cc2ccsc2)CC1,95.1% (active)
17,CCCOc1ccc2c(c1)OCC(C(=O)Nc1cnn(C)c1)=C2,-4.68%
18,S=C(NCC1COc2ccccc2O1)NC1CC2CCC1C2 (stereo not drawn),-18.9%
19,O=[N+]([O-])c1cc(Cl)ccc1Oc1ccc2ccccc2c1,77.2% (active)
20,O=C(NC1CCCC1)c1ccccc1NS(=O)(=O)c1ccc(F)c(F)c1F,18.7%
21,CCc1cnc(N2CC[C@@H](c3ccc4ccccc4c3)[C@H](O)C2)nc1,86.1% (active)
22,C(=NNc1ccc2ccccc2n1)c1ccc2c(c1)OCCO2,27.8%
23,O=S(=O)(NC1CCCc2ccccc21)c1ccc(Br)cc1 (stereo not drawn),10.2%

row,Structure (SMILES),inhibition
1,COc1ccc(C2=NOC(c3ccc(C)cc3)C2)cc1 (stereo not drawn),22.2%
2,N#CC(=Cc1ccc2c(c1)OCCO2)C(=O)Nc1ccc(SC(F)F)cc1,84.4% (active)
3,Nc1c([N+](=O)[O-])ccc2c1=[N+]([O-])C1(CCCCC1)[N+]=2[O-],101% (active)
4,O=C(NCc1ccco1)C1Cc2cc(Cl)ccc2O1 (stereo not drawn),22%
5,CCOc1ccc(Oc2ccccc2NC(C)=O)cc1,73.6% (active)
6,Cc1ccc(NS(=O)(=O)c2cccc(C(F)(F)F)c2)c([N+](=O)[O-])c1,77.1% (active)
7,CC(Oc1ccc(Cl)cc1)C(=O)NC(C)c1cccs1 (stereo not drawn),94.5% (active)
8,COc1ccc(-c2noc(Cn3ccc4cccnc43)n2)cc1,81.3% (active)
9,CCCCc1ccc(NC(=O)CCS(=O)(=O)c2ccc(Cl)cc2)cc1,-52.4%
10,CC(C)CCNC(=O)CSc1nc2ccccc2o1,6.9%
11,CCCCN(C)S(=O)(=O)c1ccc(NC(=O)c2ccc(OC)nc2)cc1,88% (active)
12,CC(NC(=O)CCl)c1cc2ccccc2o1 (stereo not drawn),58.8% (active)
13,C(=NNc1ccc2ccccc2n1)c1cccs1,39.2%
14,Cc1c2c(nc3cc4c(cc13)OCO4)CCc1ccccc1-2,76.4% (active)
15,CCOC(=O)C(C)Oc1ccc2c(=O)c(Oc3ccc(OCC)cc3)coc2c1 (stereo not drawn),22.8%
16,O=c1oc2ccccc2cc1S(=O)(=O)c1ccc(Cl)cc1,-58.5%
17,CCOCCCNC(=O)NC(=O)CSc1nnc(Nc2ccc(C)cc2)s1,83% (active)
18,CC(C)NC(=O)Nc1cccc(C(=O)Nc2ccc(C(C)C)cc2)c1,35.6%
19,CCCSc1nnc(SCC(=O)Nc2nc(C)cs2)s1,90.9% (active)
20,CCOc1ccc(-n2c(C)cc(C(=O)COc3cccc(-n4cnnn4)c3)c2C)cc1,89.6% (active)
21,COc1ccc(Cl)cc1C(=O)Nc1cc(C)nn1-c1nc(C)cc(=O)[nH]1,101% (active)
22,COc1ccc(Cl)cc1C(=O)Nc1cc(-c2cccs2)nn1-c1nc(C(C)C)cc(=O)[nH]1,101% (active)
23,O=[N+]([O-])c1cc(S(=O)(=O)Oc2cccc(Cl)c2Cl)ccc1Cl,-21.3%

row,Structure (SMILES),inhibition
1,CCNCC#CCOc1ccc(C)c(C)c1,-6.66%
2,CCOc1ccc(Br)cc1S(=O)(=O)Oc1cccc2c1OC(C)(C)C2,23.4%
3,Brc1ccccc1CNCC1COc2ccccc2O1 (stereo not drawn),-26.4%
4,CN(CC(O)c1ccccc1F)C(c1ccccc1)c1ccccc1 (stereo not drawn),-46%
5,Nn1ccc2nc3ccn(CCC4=CCCCC4)c(=O)c3cc2c1=O,85.4% (active)
6,Cc1cnc(C)c(Nc2nc(C(N)Cc3ccc(C(F)(F)F)cc3)cs2)n1 (stereo not drawn),81.1% (active)
7,Cc1cc(OCC2CN(C(=O)Cc3cccc(Cl)c3)CCO2)ccc1Cl (stereo not drawn),31%
8,Cc1cc(NC(=O)C(C)Oc2ccccc2)n(-c2nc3c(c(=O)[nH]2)CCC3)n1 (stereo not drawn),100% (active)
9,Cc1ccc(Cc2nnc(SCC(=O)Nc3ccc(OC(F)F)cc3)[nH]c2=O)cc1,44.2%
10,O=C(c1cc(Br)c[nH]1)N1CCC(Nc2ccc(F)cc2)CC1,1.55%
11,O=C(Cc1cc(-c2cc3ccccc3o2)on1)NCc1ccncc1,75.1% (active)
12,Cn1nnnc1SCc1nc(-c2cccc(C(F)(F)F)c2)no1,-6.38%
13,COc1ccc(-c2cc(C(=O)O)sc2C)cc1,67.1% (active)
14,O=c1cc(CSc2nnc(-c3ccc(Cl)s3)o2)occ1O,80.1% (active)
15,Fc1ccc(Oc2cc(N3CCc4ccccc4C3)ncn2)cc1F,34.6%
16,Cc1ccc(CNC(=O)c2ccc(Br)o2)cc1F,16.3%
17,CC1CC(OCC(O)CN2CCC(CN3C(=O)c4cccc5cccc(c45)C3=O)CC2)CC(C)(C)C1 (stereo not drawn),90.1% (active)
18,COc1c(-c2coc3cc4c(cc3c2=O)CC(OC(C)=O)C(C)(C)O4)ccc2c1C=CC(C)(C)O2 (stereo not drawn),77.7% (active)
19,O=C(Nc1ccc2c(c1)CN(C(=O)/C=C/c1cccs1)CC2)c1ccccn1,58.9% (active)
20,O=S(=O)(Cc1ccccc1)c1nnnn1-c1ccccc1,101% (active)
21,COc1ccc(COc2ccc(Cl)cc2C(N)=O)cc1F,27.6%
22,CN(C)c1ccc(C(=C2C=CC(=[N+](C)C)C=C2)c2ccc(N(C)C)cc2)cc1,59.1% (active)
